Rows were chosen to be rich in hits. Some 10% of all compounds tested hit in one or more screens of this group.
BAZ2B inh: BAZ2B (human) inhibition; Potency, µM (titrated, usually from 114 µM), for inactives: at the highest dose activity change, negative = inhibition, usual class: inhibitors; AlphaScreen BAZ2B-H3K14Ac peptide displacement; AID 504333; actives 4.4% (n = 360,000); further: on the % scale 0 is the no-effect control and ±100 the full control effect; nearly all actives have a fitted effect of over 60% in size
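Complex of BAZ2B and biotin-H3K14Ac (50 nM apiece) forms over 30 min at RT, then faces library compounds up to 110 uM for another 30 min; AlphaScreen beads added, 20 min dark incubation, luminescence read.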
L3MBTL1 inh: inhibitors of human L3MBTL1 | Q9Y468 | AlphaScreen L3MBTL1–H3K9me1 peptide binding | Potency, µM (highest dose often 57.1 µM), for inactives: at the top dose activity, negative = inhibition, actives largely listed as inhibitors | actives 0.66% (n = 230,000) | AID 485360; further: on the % scale 0 is the no-effect control and ±100 the full control effect; nearly all actives have a fitted effect of over 60% in size
Target sequence (Q9Y468 whole entry, looked up): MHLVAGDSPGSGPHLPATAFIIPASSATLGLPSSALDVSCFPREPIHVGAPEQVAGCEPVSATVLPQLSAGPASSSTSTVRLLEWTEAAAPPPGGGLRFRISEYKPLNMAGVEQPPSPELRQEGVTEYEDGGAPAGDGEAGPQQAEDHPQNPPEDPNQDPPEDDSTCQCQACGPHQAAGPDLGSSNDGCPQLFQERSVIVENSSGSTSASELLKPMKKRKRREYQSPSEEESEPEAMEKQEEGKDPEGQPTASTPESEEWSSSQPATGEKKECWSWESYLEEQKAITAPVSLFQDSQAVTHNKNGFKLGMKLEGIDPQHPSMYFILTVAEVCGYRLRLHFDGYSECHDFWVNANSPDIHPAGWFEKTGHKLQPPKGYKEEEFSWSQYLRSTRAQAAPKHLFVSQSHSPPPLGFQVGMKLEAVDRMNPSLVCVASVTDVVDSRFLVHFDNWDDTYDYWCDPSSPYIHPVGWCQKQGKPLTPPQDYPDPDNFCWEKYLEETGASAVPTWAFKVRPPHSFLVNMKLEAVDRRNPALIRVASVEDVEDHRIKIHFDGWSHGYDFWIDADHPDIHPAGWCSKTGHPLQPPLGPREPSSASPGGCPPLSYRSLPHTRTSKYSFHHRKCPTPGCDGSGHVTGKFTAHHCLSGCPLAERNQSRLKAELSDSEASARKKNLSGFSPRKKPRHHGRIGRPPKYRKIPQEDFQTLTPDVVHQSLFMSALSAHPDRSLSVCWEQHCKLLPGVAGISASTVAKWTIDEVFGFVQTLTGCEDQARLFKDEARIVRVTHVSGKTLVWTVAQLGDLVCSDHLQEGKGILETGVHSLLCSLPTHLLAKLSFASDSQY
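AlphaScreen proximity signal between nickel-chelate acceptor and streptavidin donor beads (final 10 ug/mL) reports binding of 50 nM L3MBTL1 to 75 nM biotin-H3 K9me1 peptide; complex incubated with compounds 30 min at room temperature; cefsulodin titration as control.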
JMJD2A Tudor: inhibitors of human JMJD2A Tudor domain | actives 4.4% (n = 390,000) | O75164 | Potency, µM (top dose mostly 114 µM), for the others: at the top dose activity change, negative = inhibition, hits mostly inhibitors | AlphaScreen JMJD2A-Tudor / H3K4me3 peptide binding; further: on the % scale 0 is the no-effect control and ±100 the full control effect; nearly all actives have a fitted effect of over 50% in size
HP1b binding inh: inhibitors of HP1-beta chromodomain binding to methylated histone tails. P83916. AlphaScreen HP1-beta / biotin-H3K9me3 peptide binding. Potency, µM (titrated, usually from 114 µM), for the others: at the top dose activity change, negative = inhibition, actives largely listed as inhibitors. actives 0.56% (n = 390,000). AID 540317; further: nearly all actives have a fitted effect of over 70% in size
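AlphaScreen: HP1-beta (50 nM) preformed 30 min with biotin-H3(1-18)K9me3 peptide (50 nM) in PBS pH 7.4, 0.01% Tween-20. Compound added for 30 min at RT, then streptavidin donor/nickel chelate acceptor beads (10 ug/mL) for 30 min.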
G9a block: inhibitors of human histone lysine methyltransferase G9a | Q96KQ7 | G9a H3K9 monomethylation, AlphaScreen, 2 h | Potency, µM (doses to about 102 µM), for inactives: at the highest dose activity, negative = inhibition, most hits filed as inhibitors | actives 8.8% (n = 350,000); further: on the % scale 0 is the no-effect control and ±100 the full control effect; nearly all actives have a fitted effect of over 75% in size
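Enzyme 20 nM + cpd, 15 min RT; add b-H3K9 pep 500 nM / SAM 20 uM; 2 h RT; anti-H3K9me1 Ab 0.5 ug/mL + SA donor / anti-rabbit acceptor beads 20 ug/mL each, 10 min; AlphaScreen read.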
GLS inh: inhibitors of human glutaminase (GLS); GLS enzymatic activity, qHTS titration; actives 0.21% (n = 410,000); Potency, µM (series often up to 45.5 µM), for inactives: at the top dose activity change, negative = inhibition, usual class: inhibitors; further: on the % scale 0 is the no-effect control and ±100 the full control effect
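Human kidney-isoform GLS in 45 mM KH2PO4 pH 8.2, 0.02% Tween-20, with compound, started with 1mM L-Glutamine (added stock). Glutamate oxidase/HRP/Amplex red coupled fluorescence read at start and after 30 min at RT.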
Active calls of the source: *; ? = inconclusive; . = no result given; ! = a repeat was not active; [ ] = dose if it differs, or a comment. The call rests on the fitted dose curve; in most records, active means well fitted curve in the direction sought with a large enough effect; inconclusive means small, poorly fitted or top-dose-only effect, or another doubt; inactive means no such curve, though single readings can be large; an effect the other way counts as inactive or inconclusive. Potency means the concentration at half of the fitted maximal effect.

SMILES | BAZ2B inh | L3MBTL1 inh | JMJD2A Tudor | HP1b binding inh | G9a block | GLS inh
CC(=O)C1=C(O)C(=O)N(c2ccc(S(=O)(=O)Nc3nccs3)cc2)C1c1ccc(F)cc1 (stereo not given) | -29% | -10% | -16% | 3% | 56µM* | -12%
O=C(O)c1cccc(Nc2nc(-c3ccccc3)nc3ccccc23)c1 | ? | . | -13% | 16% | 56µM* | -13%
Cc1ccc2[nH]c3c(c2c1)CN(C(=O)CN1CCN(c2ccccc2F)CC1)CC3 | -25% | 0% | . | . | 32µM* | .
CC(=O)N1c2ccc(S(=O)(=O)NCC3CCC(C(=O)Nc4cccc(F)c4)CC3)cc2CC1C (stereo not given) | -14% | . | -15% | 20% | -4%[59 µM] | -6%
CCNC(=O)N(C)C[C@H]1N[C@@](C)(C(=O)OC)[C@H]2C(=O)N(C)C(=O)[C@@H]12 | . | -1% | 89µM* | 27% | . | 5%
CC(=O)NCCc1c[nH]c2ccc(O)cc12 | . | . | -9% | 35% | 11µM*! | 74%
COc1ccc(NC(=O)CN2CCCCC2)cc1S(=O)(=O)N1CCCCC1 | . | -1% | 2.5µM* | ? | . | -7%
CCOC(=O)C1CCCN(C2CC(=O)N(c3cccc(C)c3)C2=O)C1 (stereo not given) | ? | 3% | ? | 40% | 28µM* | -11%
COc1ccc(-n2nc(C(=O)N3CCC(C)CC3)c3c4ccccc4n(C)c3c2=O)cc1Cl | . | . | -13% | 25% | -31%[59 µM] | -6%
Cc1ccc(N2C(=O)[C@@H]3CSC(c4ccc(C(F)(F)F)cc4)N3C2=O)cc1 (stereo not given in full) | 1% | . | -1% | 66% | 14%[59 µM] | -2%
COc1ccc(/C=N\Nc2ccc([N+](=O)[O-])cc2[N+](=O)[O-])c(C(=O)O)c1OC | -38% | -24% | 50µM* | ? | 25µM* | 12%
COc1ccc(Cl)cc1NC(=O)CC1CCCC1 | 22% | . | 3% | 30% | 27% | -8%
COc1ccccc1CNC(=O)Cc1csc2nc(-c3ccc(Cl)cc3)cn12 | -11% | . | -5% | 8%[57 µM] | 9%[59 µM] | -13%
COc1ccc(CN(C)CC2CCCN(CCc3ccccc3C)C2)cc1O (stereo not given) | -2% | -11% | -33% | 20% | . | 24%
COc1ccc(C2CC(c3ccc(OC)cc3OC(C)=O)=NN2C(=O)c2ccccc2)cc1 (stereo not given) | -32% | . | -28% | -17% | -10% | -3%
COc1ccc(C2c3[nH]c4ccccc4c3CCN2C(=O)c2ccccc2C(C)=O)c(F)c1 (stereo not given) | -11% | -5% | ? | 2% | . | 0%
Cn1c(=O)c2cccnc2c(=O)n1C | . | . | . | . | . | 14%
CCOC(=O)NC1(Nc2ccc(C)cc2)Oc2ccccc2O1 | -11% | -19% | ? | ? | ? | -30%
COc1cccc(/C=N/NC(=O)c2c(-c3ccccc3)noc2C)c1O | 45µM* | -4% | ? | 19% | 107%[59 µM] | 15%
Cc1cccc(C)c1OCCN1CCCC1 | ? | . | 25µM* | ? | 25µM* | 5%
COCCN(C(=O)CSc1nnc(-c2ccccc2F)n1N)c1c(N)n(Cc2ccccc2)c(=O)[nH]c1=O | 1% | . | -3% | 18% | . | 6%
O=C(c1ccc2c(=O)n(CC3CCCO3)c(=S)[nH]c2c1)N1CCN(C(=O)c2ccco2)CC1 (stereo not given) | . | . | ? | 56% | . | .
CCOC(=O)N1CCN(C(=O)c2ccc3ccccc3c2)CC1 | 5% | -11% | 1% | 28% | . | 0%
CC(=O)N(Cc1cccnc1)c1nc2c(C)cc(C)cc2s1 | -13% | . | -7% | 17% | ? | 4%
CCOC(=O)c1c(C)[nH]c(N=Nc2cc(C(=O)O)cc(C(=O)O)c2)c1C | ? | . | -29% | -21% | -23%[59 µM] | 4%
SMILES | BAZ2B inh | L3MBTL1 inh | JMJD2A Tudor | HP1b binding inh | G9a block | GLS inh
O=c1c(-c2cccc([N+](=O)[O-])c2)[n+]([O-])c2ccccc2n1O | ? | . | 56µM* | -1% | ? | -1%
COc1ccc(C2/C(=C(\O)c3ccc4c(c3)OCCO4)C(=O)C(=O)N2Cc2ccco2)c(OC)c1 (stereo not given) | ? | -15% | ? | -7% | ? | 30%
Cc1ccc2[nH]c(=O)c(C(c3nnnn3Cc3ccccc3)N3CCc4ccccc43)cc2c1 (stereo not given) | ? | . | ? | -3% | 28µM* | -13%
O=[N+]([O-])c1ccc(Nc2nc(N3CCOCC3)nc(N3CCOCC3)n2)cc1 | . | . | -12% | 8% | . | -11%
CCc1cccc(C)c1NC(=O)CSc1nc(C)cc(C)c1C(=O)Nc1ccccc1 | 0% | . | -19% | 16% | -7%[59 µM] | 3%
Cc1ccc([N+](=O)[O-])cc1S(=O)(=O)Nc1ccc(O)c(Sc2ncn[nH]2)c1 | -3% | . | -19% | 25% | . | 30%
CCOC(=O)Cc1csc(NC(=O)CCSc2ccccc2)n1 | -16% | 1% | -5% | 34% | 50µM* | -1%
CC(=O)CSc1ncnc2sc3c(c12)CCC(C)C3 (stereo not given) | 6% | 10% | 23% | 51% | 40µM* | -1%
O=C(NC(CO)(CO)CO)c1coc(=O)c(Br)c1 | 5% | 51% | -7% | 19% | 27%[2.33 µM] | 1%
CCOC(=O)c1[nH]c(C)c(CCC(=O)NCc2ccccc2Cl)c1C | -3% | . | -23% | 20%[57 µM] | -21%[59 µM] | 4%
CCOc1ccccc1CNC(=O)c1cc2occc2n1C | 45µM* | ? | -35% | ? | 25µM* | 4%
O=C(CNC(=O)c1nc[nH]c1C(=O)N1CCNCC1)OCc1ccccc1 | 50µM* | 7% | 50µM* | 27% | -38%[12.7 µM] | 0%
CCOc1ccc(/C=C2\SC(=S)N(Nc3ccccc3)C2=O)cc1OC | ? | -6% | ? | -19% | 7.1µM* | 6%
COC(=O)c1ccccc1S(=O)(=O)N1CCC(C(=O)OCC(=O)NC2CCCCC2C)CC1 (stereo not given) | 9% | 11% | -8% | 28% | 20µM* | -2%
COc1ccc(NC(=O)COC(=O)c2ccc(-n3cnnn3)cc2)cc1Cl | 3% | 6% | -11% | 19% | 40µM* | -12%
Cc1ccc(S(=O)(=O)N2CCCC2C(=O)OCc2ccco2)cc1 (stereo not given) | 50µM* | . | 56µM* | 5% | ? | -9%
CC(=O)Nc1ccc(NC(=O)C(C)Sc2nc3ccccc3c(=O)n2Cc2ccco2)cc1 (stereo not given) | 9% | -3% | -3% | 25% | 56µM* | 2%
Cc1ccc(NS(=O)(=O)c2cc3c(cc2-c2ccccc2)NC(=O)CO3)cc1C | . | . | -29% | . | . | .
CCN(CC)CCNC(C(=O)Nc1cc(C(F)(F)F)ccc1Cl)c1ccccc1 (stereo not given) | ? | 8% | -8% | 32% | 10µM* | 1%
COC(=O)c1ccc(C(=O)N(CCN(C)C)c2nc3c(Cl)cccc3s2)cc1 | . | . | -12% | 3% | 56µM* | 4%
CC(=O)/C=C1/C(=O)Nc2ccccc21 | 1% | . | -26% | 16% | 11µM* | ?

Bioassay records as filed in PubChem.
